Data reported in PubChem BioAssay (Tox21).
Inconclusive results are not listed. The source made the active and inactive calls. Unless noted, calls follow the shape of the dose curve; as a rule, active = well fitted curve in the direction sought with a large enough effect in the repeat runs; inconclusive = weak or mixed curves; inactive = no such curve, though single readings can be large; an effect the other way counts as inactive or inconclusive.

Tests used:
[1] = qHTS assay for small molecules that induce genotoxicity in human embryonic kidney cells expressing luciferase-tagged ATAD5 (AID 651632); also: nearly all actives have a fitted effect of over 15% in size
Summary of the method: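 Test compounds were delivered by pin tool onto HEK293T reporter cells (2,000/well) expressing ATAD5 fused to luciferase. After 16 hr at 37C, 5% CO2, Amplite was added for 30 min at room temperature and luminescence was measured.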

[2] = qHTS assay for small molecule agonists of the p53 signaling pathway - cell viability (AID 651633; calls by dose curve;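 also: p53RE-bla HCT reporter cells with a stable beta-lactamase p53 reporter; series mostly up to about 83 µM; nearly all actives have a fitted effect of over 30% in size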)
Summary of the method: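 p53RE-bla cells were treated with compound for 16 hours at 37 C. Cytotoxicity was then measured as CellTiter-Glo luminescence after 30 min at room temperature.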

[3] = qHTS assay for small molecules that induce genotoxicity in human embryonic kidney cells expressing luciferase-tagged ATAD5 - cell viability (AID 651634; calls by dose curve; also: nearly all actives have a fitted effect of over 25% in size)
Summary of the method: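 Quantitative high-throughput format. HEK293T cells expressing ATAD5 fused to luciferase were plated at 2,000 cells/well and treated 15.5 hr with compound versus DMSO. Viability was determined by fluorescent live-cell protease substrate, 30 min at 37C.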

[4] = qHTS assay for small molecule disruptors of the mitochondrial membrane potential - cell viability (AID 720634; calls by dose curve;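 also: human HepG2 liver cancer cells; series mostly up to about 83 µM; nearly all actives have a fitted effect of over 20% in size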)
Summary of the method: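 Same-well counter-screen: following the MMP dye addition, CellTiter-Glo was added to 1 hr compound-treated HepG2 cells and luminescence read after 30 min at room temperature.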

[5] = qHTS assay for small molecule disruptors of the mitochondrial membrane potential (AID 720635); also: potency is read from the fitted curve at half-maximal effect
Summary of the method: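 HepG2 cells exposed to compound 1 hr at 37C, then Mito-MPS dye 30 min. Ratio read of aggregate (540/590 nm) versus monomer (490/535 nm) fluorescence.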

[6] = qHTS assay to test for compound auto fluorescence at 590 nm (red) in HepG2 cells (AID 720674)
Summary of the method: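 Seeding: 2,000 HepG2 cells/well, MEM/10% FBS, overnight 37 C. Dosing: compound vs DMSO. Incubation: 1 hr, 37 C, 5% CO2. Read: fluorescence 540 ex/590 em, Rose Bengal sodium as red reference.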

[7] = qHTS assay to test for compound auto fluorescence at 535 nm (green) in HepG2 cells (AID 720675)
[8] = qHTS assay to test for compound auto fluorescence at 460 nm (blue) in HEK293 cells (AID 720678); also: potency is read from the fitted curve at half-maximal effect
Summary of the method: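 Measured: blue fluorescence (Ex 405/Em 460 nm) of compound-treated HEK293 cells, incubated overnight at 37C with 5% CO2 and scaled to triamterene equivalents.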

[9] = qHTS assay to test for compound auto fluorescence at 590 nm (red) in HEK293 cells (AID 720679)
Summary of the method: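 Using HEK293 cells at 2,000 per well, the screen added 23 nL of each compound after cell attachment and incubated overnight (37C, 5% CO2). The plate reader then captured red-label fluorescence, Ex/Em 540/590nm.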

[10] = qHTS assay to test for compound auto fluorescence at 535 nm (green) in HEK293 cells (AID 720680)
[11] = qHTS assay to test for compound auto fluorescence at 460 nm (blue) in HEK293 cell free culture (AID 720681); also: potency is read from the fitted curve at half-maximal effect
Summary of the method: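 Compounds were added to cell-free DMEM with 10% FBS and fluorescence read directly. The blue channel used 405 nm excitation and 460 nm emission, with triamterene as the reference fluorophore.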

[12] = qHTS assay to test for compound auto fluorescence at 535 nm (green) in HEK293 cell free culture (AID 720682)
Summary of the method: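 Each library compound, or DMSO control, is added by pintool to medium alone, comprising DMEM and 10% FBS. Emission at 535 nm following 485 nm excitation is quantified against fluorescein.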

[13] = qHTS assay to test for compound auto fluorescence at 590 nm (red) in HEK293 cell free culture (AID 720683)
Summary of the method: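 Cell-free wells of DMEM with 10% FBS received compound, and intrinsic fluorescence was read at excitation/emission 540/590 nm. Values expressed as equivalence to Rose Bengal sodium.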

[14] = qHTS assay to test for compound auto fluorescence at 590 nm (red) in HepG2 cell free culture (AID 720684)
Summary of the method: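 Rose Bengal sodium served as the reference for red signal. Test compounds were dispensed into serum-containing MEM (10% FBS) without cells, and plates were read at 540/590 nm.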

[15] = qHTS assay to test for compound auto fluorescence at 460 nm (blue) in HepG2 cell free culture (AID 720685)
Summary of the method: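 Cell-free plates of MEM plus 10% FBS received 23 nL compound or DMSO vehicle; blue-channel (405/460 nm) intensity scored against triamterene as reference fluorophore.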

[16] = qHTS assay to test for compound auto fluorescence at 535 nm (green) in HepG2 cell free culture (AID 720686)
[17] = qHTS assay to test for compound auto fluorescence at 460 nm (blue) in HepG2 cells (AID 720687)
Summary of the method: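 HepG2 cells in MEM with 10% FBS, attached overnight at 37 C, were exposed to compound or DMSO for 1 hr at 37 C, 5% CO2. Blue fluorescence was read at 405/460 nm, with triamterene as reference fluorophore.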

[18] = target: Glucocorticoid receptor (Homo sapiens) (UniProt P04150); assay: qHTS assay to identify small molecule agonists of the glucocorticoid receptor (GR) signaling pathway (AID 720691; active = well fitted activation curve with a large enough effect in the signal ratio in the repeat runs, not every such curve was filed as active; the % refers to the signal ratio)
Chain of Glucocorticoid receptor (Homo sapiens) (P04150 whole entry, looked up): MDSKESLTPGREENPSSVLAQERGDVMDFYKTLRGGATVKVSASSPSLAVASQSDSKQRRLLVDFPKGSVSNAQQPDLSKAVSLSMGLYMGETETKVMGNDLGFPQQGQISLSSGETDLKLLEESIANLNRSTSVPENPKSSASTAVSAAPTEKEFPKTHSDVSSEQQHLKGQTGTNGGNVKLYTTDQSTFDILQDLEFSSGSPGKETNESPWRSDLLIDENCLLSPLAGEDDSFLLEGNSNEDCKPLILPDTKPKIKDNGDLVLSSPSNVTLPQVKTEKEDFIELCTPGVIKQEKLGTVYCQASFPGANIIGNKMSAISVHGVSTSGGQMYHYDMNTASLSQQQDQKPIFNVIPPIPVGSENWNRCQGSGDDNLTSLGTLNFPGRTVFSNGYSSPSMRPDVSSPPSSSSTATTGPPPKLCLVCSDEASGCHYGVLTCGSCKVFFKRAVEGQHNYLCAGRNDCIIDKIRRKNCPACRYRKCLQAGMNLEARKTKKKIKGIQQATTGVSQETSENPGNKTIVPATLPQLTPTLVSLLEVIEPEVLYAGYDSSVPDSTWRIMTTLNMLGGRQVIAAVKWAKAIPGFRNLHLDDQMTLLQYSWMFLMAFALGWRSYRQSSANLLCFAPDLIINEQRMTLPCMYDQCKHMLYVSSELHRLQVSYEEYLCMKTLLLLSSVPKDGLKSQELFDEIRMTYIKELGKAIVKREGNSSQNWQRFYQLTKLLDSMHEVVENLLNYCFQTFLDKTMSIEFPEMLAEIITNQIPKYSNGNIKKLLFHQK
Summary of the method: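 A HeLa cervical cancer line expressing GR and a glucocorticoid response element-driven beta-lactamase gene is treated with compounds for 18 h; LiveBLAzer B/G FRET substrate is then applied and fluorescence read.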

[19] = target: Glucocorticoid receptor (Homo sapiens) (UniProt P04150); assay: qHTS assay to identify small molecule antagonists of the glucocorticoid receptor (GR) signaling pathway (AID 720692; active = well fitted inhibition curve with a large enough effect in the signal ratio in the repeat runs, not every such curve was filed as active; the % refers to the signal ratio)
Summary of the method: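 GRE-bla HeLa line, dex-stimulated (5 nM final). Compound exposure 18 h, 37 C. Beta-lactamase FRET read after 2 h RT substrate.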

[20] = qHTS assay for small molecule agonists of the p53 signaling pathway (AID 651631; calls by dose curve; also: nearly all actives have a fitted effect of over 15% in size)
Summary of the method: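 Beta-lactamase reporter activity under p53 response elements was quantified in HCT-116 cells by FRET fluorescence, following 16 h incubation with test compounds at 37 °C and 2 h substrate development at room temperature.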
% is scaled to controls: 0 for no effect and ±100 for the full control effect; tags tell the direction and shape of the fitted curve or compound fluorescence and quenching.

Oc1ccc(Oc2ccccc2)cc1
inactive: Potency [1] | Potency [2] | Potency [3] | Potency [4] | outcome [6] | outcome [7] | Potency [8] | outcome [9] | outcome [10] | Potency [11] | outcome [12] | outcome [13] | outcome [14] | outcome [15] | outcome [16] | outcome [17]
active: Potency [5] 20.6 µM

CCCc1ccc(OC)cc1
inactive: Potency [1] | Potency [2] | Potency [3] | Potency [4] | Potency [5] | outcome [6] | outcome [7] | Potency [8] | outcome [9] | Potency [11] | outcome [12] | outcome [13] | outcome [14] | outcome [15] | outcome [16] | outcome [17] | Potency [18] | Potency [19]

N#Cc1ccc(CC(=O)c2cccc(C(F)(F)F)c2)cc1
inactive: Potency [1] | Potency [2] | Potency [3] | outcome [7] | Potency [8] | outcome [9] | outcome [10] | Potency [11] | outcome [12] | outcome [13] | outcome [14] | outcome [15] | outcome [16] | outcome [17] | Potency [18]

CC(COc1ccccc1)NC(C)C(O)c1ccc(O)cc1 (stereo unspecified)
inactive: Potency [1] | Potency [2] | Potency [3] | Potency [4] | Potency [5] | fluorescence, relative to Rose Bengal [6] -0.283% [at 18.6 µM] | fluorescence, % of fluorescein control [7] -0.086% [at 18.6 µM] | fluorescence, % of triamterene [8] -0.0294% [at 18.6 µM] | fluorescence, % of fluorescent control [9] -0.22% [at 18.6 µM] | fluorescence, % of fluorescein [10] 0.0104% [at 18.6 µM] | fluorescence, % of fluorescent control [11] 0.128% [at 18.6 µM] | activity change [12] -0.0013% [at 18.6 µM] | fluorescence, % of fluorescent control [13] 0.208% [at 18.6 µM] | fluorescence, % of Rose Bengal [14] -0.0388% [at 18.6 µM] | fluorescence, % of fluorescent control [15] -0.0841% [at 18.6 µM] | fluorescence, % of fluorescein control [16] 0.0107% [at 18.6 µM] | fluorescence, % of fluorescent control [17] 0.0066% [at 18.6 µM] | Potency [18] | Potency [19]

Clc1nc2ccccc2nc1Cl
inactive: Potency [1] | Potency [2] | Potency [3] | Potency [4] | outcome [6] | outcome [7] | Potency [8] | outcome [9] | outcome [10] | Potency [11] | outcome [12] | outcome [13] | outcome [14] | outcome [15] | outcome [16] | outcome [17] | Potency [18] | Potency [19]

CC(Cc1ccccc1)(NC(=O)CN)c1ccccc1 (stereo unspecified)
inactive: Potency [1] | Potency [2] | Potency [3] | Potency [4] | outcome [7] | Potency [8] | outcome [9] | Potency [11] | outcome [12] | outcome [13] | outcome [14] | outcome [15] | outcome [16] | outcome [17] | Potency [18]

CC(O)CN (stereo unspecified)
inactive: Potency [1] | Potency [2] | Potency [3] | outcome [6] | outcome [7] | Potency [8] | outcome [9] | Potency [11] | outcome [12] | outcome [13] | outcome [14] | outcome [15] | outcome [16] | outcome [17] | Potency [18] | Potency [19]

Nc1ccc(-c2ccc(F)cc2)cc1
inactive: Potency [20] | Potency [3] | outcome [6] | outcome [7] | Potency [8] | outcome [9] | Potency [11] | outcome [12] | outcome [13] | outcome [14] | outcome [15] | outcome [16] | outcome [17]

O=C(O)c1cccnc1Nc1cccc(C(F)(F)F)c1
inactive: Potency [1] | Potency [2] | Potency [3] | Potency [4] | outcome [7] | Potency [8] | outcome [9] | outcome [10] | Potency [11] | outcome [13] | outcome [14] | outcome [15] | outcome [16] | outcome [17] | Potency [18] | Potency [19]
active: Potency [5] 11.9 µM

CC1(C)CC(O)CC(C)(C)N1[O]
inactive: Potency [1] | Potency [2] | Potency [3] | Potency [4] | outcome [6] | outcome [7] | Potency [8] | outcome [9] | outcome [10] | Potency [11] | outcome [12] | outcome [14] | outcome [15] | outcome [16] | outcome [17]

Cc1ccc2ccccc2c1[N+](=O)[O-]
inactive: Potency [20] | Potency [2] | outcome [6] | outcome [7] | Potency [8] | outcome [9] | Potency [11] | outcome [12] | outcome [13] | outcome [14] | outcome [15] | outcome [16] | outcome [17] | Potency [18]

NC(=O)c1ccccc1
inactive: Potency [1] | Potency [2] | Potency [3] | Potency [5] | outcome [7] | Potency [8] | outcome [9] | outcome [10] | Potency [11] | outcome [12] | outcome [14] | outcome [15] | outcome [16] | outcome [17] | Potency [18] | Potency [19]

CC[C@H](NC(C)C)[C@H](O)c1ccc(O)c2[nH]c(=O)ccc12
inactive: Potency [1] | Potency [2] | Potency [3] | Potency [4] | Potency [5] | outcome [6] | outcome [7] | outcome [9] | outcome [10] | outcome [12] | outcome [13] | outcome [14] | outcome [15] | outcome [16] | outcome [17] | Potency [18] | Potency [19]
active: Potency [8] 11.2 µM [fluorescent] | Potency [11] 14.1 µM

Clc1cccc(C(c2ccc3nc[nH]c3c2)n2ccnc2)c1 (stereo unspecified)
inactive: Potency [1] | Potency [2] | Potency [3] | Potency [4] | outcome [6] | outcome [7] | Potency [8] | outcome [9] | Potency [11] | outcome [12] | outcome [13] | outcome [14] | outcome [15] | outcome [16] | outcome [17] | Potency [18]

CCOCCn1c(N2CCCN(C)CC2)nc2ccccc21
inactive: Potency [1] | Potency [2] | Potency [3] | Potency [4] | Potency [5] | outcome [6] | outcome [7] | Potency [8] | outcome [9] | outcome [10] | Potency [11] | outcome [12] | outcome [13] | outcome [14] | outcome [15] | outcome [16] | outcome [17]

CCCCCCCCC(=O)OCC(C)OC(=O)CCCCCCCC (stereo unspecified)
inactive: Potency [1] | Potency [2] | Potency [3] | Potency [4] | outcome [6] | outcome [7] | Potency [8] | outcome [9] | Potency [11] | outcome [12] | outcome [13] | outcome [14] | outcome [15] | outcome [16] | outcome [17] | Potency [18]
